Compounds with a hit are over-represented: about 9.6% of the library has one in this group of screens.
PostGolgi yeast = growth inhibition of a yeast mutant, post-Golgi transport screen | post-Golgi transport phenotypic cell assay | inhibition, % at 10 µM | actives 0.9% (n = 98,000);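 further: yeast cells grown in 1536-well plates; yeast grown about 18 h at 30C before absorbance read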
Cav32 inh = human Cav3.2 channel inhibition, primary screen | O95180 | Cav3.2-expressing cells, Fluo-4 calcium fluorescence FDSS; stronger effect = lower value | AID 449739 | B-score at 10 µM | actives 4% (n = 100,000);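 active means single-dose well whose peak fluorescence ratio is a statistical outlier from its plate by either plate-standardised score or position-corrected B-score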
hDAT+cocaine = modulates human dopamine transporter uptake under cocaine; Q01959; LLC-PK1 hDAT cells, [14C]-dopamine uptake with cocaine IC80; actives deviate in either direction; B-score at 10 µM; actives 1.3% (n = 110,000); AID 449768;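 active means Z score or B-score, a plate-position-corrected score, falls beyond the plate's 99.7% confidence bounds, in either direction; inactive means both scores lie inside the 99.7% bounds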;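 further: scored against the spread of the other compound wells on the same plate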
PostGolgi ctrl = inhibits growth of the yeast control strain | efflux-deficient yeast background strain, growth absorbance A615, 16 h | actives 5% (n = 98,000) | AID 738 | inhibition, % at 10 µM
PLAP activator = activators of human placental alkaline phosphatase. P05187. purified PLAP enzyme, luminescent substrate read-out; stronger effect = higher value. activation fold at 20 µM. actives 1.2% (n = 96,000); in the data active means activation fold above about 2
Target sequence (P05187 whole entry, looked up): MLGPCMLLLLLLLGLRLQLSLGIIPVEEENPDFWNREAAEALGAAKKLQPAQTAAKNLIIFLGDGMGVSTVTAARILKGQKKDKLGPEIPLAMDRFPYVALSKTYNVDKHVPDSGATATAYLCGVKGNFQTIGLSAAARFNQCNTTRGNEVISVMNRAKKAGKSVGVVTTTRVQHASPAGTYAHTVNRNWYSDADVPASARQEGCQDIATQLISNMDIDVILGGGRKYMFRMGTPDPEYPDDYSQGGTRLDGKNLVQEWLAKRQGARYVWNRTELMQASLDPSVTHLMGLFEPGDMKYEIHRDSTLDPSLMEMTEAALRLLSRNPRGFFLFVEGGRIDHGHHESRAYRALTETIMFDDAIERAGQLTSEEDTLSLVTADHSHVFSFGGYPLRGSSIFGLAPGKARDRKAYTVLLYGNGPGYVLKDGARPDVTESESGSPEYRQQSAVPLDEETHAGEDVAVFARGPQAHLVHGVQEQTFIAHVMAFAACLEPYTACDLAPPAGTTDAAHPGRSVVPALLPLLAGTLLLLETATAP
Starred values were filed as active, the others as inactive; . = no result shown. Unless noted, no stated cut-off is given here; in the data, active means inhibition above about 30%; inactive means the rest.

SMILES	PostGolgi yeast	Cav32 inh	hDAT+cocaine	PostGolgi ctrl	PLAP activator
CCc1ccc2nc(Nc3nc(COC)cc(=O)[nH]3)nc(C)c2c1	13	0.37	0.13	9	2.5*
COc1ccc(-c2nn(C)c(=O)c3ccccc23)cc1CNS(C)(=O)=O	0	1.9	-1.1	42*	0.9
Cc1csc(NC(=O)CSc2nnc(Cc3cccn3C)n2CCc2ccccc2)n1	4	-8.4*	0.0079	6	1.5
O=C(CCSc1nc(-c2ccco2)cc(C(F)(F)F)n1)NCc1cccs1	.	-1.7	-0.18	.	.
CC1=C(C(=O)OCC(C)C)C(c2cc3c(cc2Br)OCO3)NC(=O)N1C (stereo not given)	-2	-0.78	-0.094	38*	1.5
Cc1cc(=O)oc(C)c1C(=O)NCC(C)NC(=O)c1c(C)cc(=O)oc1C (stereo not given)	20	0.0063	3.2*	1	1
O=c1[nH]c(SCc2cccc(Cl)c2)nc2c1CCCC2	0	-0.057	-0.013	34*	0.9
O=C(c1ccco1)N1CCN(c2ncnc3c2[nH]c2ccccc23)CC1	43*	.	.	3	1
CCc1cc2c(CN3CCN(CCO)CC3)cc(=O)oc2cc1O	-6	.	1.6	10	1.1
CC(C)=CCSc1nnc([C@@H](NC(=O)OC(C)(C)C)C(C)C)o1	14	-2.9*	-0.062	6	1.9
CCOC(=O)c1c(C)[nH]c(C)c1C(=O)Cn1nnc(-c2ccccc2C)n1	-3	-10*	1.1	26	.
C=CCN1C(=O)NC2(O)C(=O)c3ccccc3C12O (stereo not given)	20	0.42	-0.68	3	0.1
O=C(Nc1nnc(C2CC2)s1)C1Cc2ccccc2CN1S(=O)(=O)c1ccccc1F (stereo not given)	3	-1.9	-0.54	8	1
O=C(CN1C(=O)C2C3C=CC(C3)C2C1=O)N1CC=C(c2ccccc2)CC1 (stereo not given)	-2	0.72	0.2	31*	1.3
O=C(c1cc2ccccc2oc1=O)N1CCN(c2ncccn2)CC1	7	0.089	2.9*	6	0.9
Cc1ccc(OCC(O)Cn2c3ccccc3c3ccccc32)cc1 (stereo not given)	-1	.	1.7*	41*	0.9
CCn1c(=O)c2c(n3cnnc13)-c1ccccc1CC21CCCCC1	28	0.29	-0.0052	56*	0.9
CCCCn1c(NC(C)=O)c(C#N)c2nc3ccccc3nc21	-2	-0.044	-0.37	7	1.1
CS(=O)(=O)N1CCC(C(=O)N2CCC(Cc3ccccc3)CC2)CC1	1	0.18	-1.2	6	1.4
Cc1cccc(CSCCNC(=O)c2ccc(N(C)S(=O)(=O)c3ccccc3)cc2)c1	1	-3.9*	0.42	21	0.9
Cc1ccc(C2C3CN(C(C)C)CC=C3C(C#N)=C(N)C2(C#N)C#N)cc1 (stereo not given)	1	.	.	8	1.3
O=C(NCCc1ccccc1)N1c2ccccc2Sc2ccccc21	-8	-1.9	0.016	22	1.1
Cc1ccccc1-n1nc2c(c1NC(=O)c1c(-c3ccccc3Cl)noc1C)CSC2	8	-5.9*	0.0019	3	1.2
CCOc1ccc2nc(SCC(=O)N3CCCc4ccccc43)sc2c1	-4	-4.7*	1.8	10	1
O=S(=O)(Nc1ccc2c(c1)OCO2)c1cccs1	6	0.2	-0.45	3	1.1
SMILES	PostGolgi yeast	Cav32 inh	hDAT+cocaine	PostGolgi ctrl	PLAP activator
Cc1cc(C)c(-c2noc(C(=O)OC(C)(C)C)c2C(=O)OC(C)(C)C)c(C)c1	5	-0.95	-1.4	-2	1
Cn1c(=O)[nH]c(=O)c2c1nc(N1CCCC1)n2CCCSc1nc2ccccc2o1	-6	-0.18	0.22	46*	1.9
CC1CCCCC1NS(=O)(=O)c1ccc(S(=O)(=O)N2CCCC2)cc1 (stereo not given)	0	-1.9	-5*	21	1.4
Cc1ccc(-c2cc(C(=O)N3CCCc4ccccc43)c3ccccc3n2)cc1	1	-2	0.97	29	1.5
Cc1cc(C)nc(SCC2COc3ccccc3O2)n1 (stereo not given)	2	-2.6	0.32	13	1.1
COC(=O)C1=C(C)NC(=O)/C1=C\c1cc(C)n(-c2c(C)cccc2C)c1C	-1	-0.79	0.88	-2	1.3
Cc1ccc(C2C3=C(CC(C)(C)CC3=O)Nc3n[nH]c(C)c32)cc1 (stereo not given)	14	0.76	0.76	9	2*
Cc1[nH]nc(-c2ccc(OCc3cnn(-c4ccccc4)c3)c(C)c2O)c1Oc1ccccc1	-6	0.98	0.82	8	1
